# Measurements from PubChem BioAssay (EPA / NIEHS).
# Records with an inconclusive call do not appear. The source holds several records for some structures; these can differ, active in one and inactive in another. Calls of active or inactive are those of the source. How the source made its calls, unless noted: active means hit-call score of the fitted dose curve at least 0.9, where 1 is the maximum; inactive means score below 0.9.
# What was measured:
# [1] = read-out: Vascular cell adhesion molecule 1 (VCAM1), VCAM1 (gene 7412); experiment: BSK_LPS_VCAM1: BioMAP Diversity Plus: LPS Assay for Vascular cell adhesion molecule 1 (VCAM1) Biomarker Activity (AID 2283086); conditions: primary human HUVEC with PBMC; actives raise or lower the signal
# Procedure, shortened: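 HUVEC + PBMC co-culture, LPS system; compound 24 h; VCAM-1 by ELISA; bidirectional fit vs DMSO control; parallel SRB (0.1%, TCA-fixed, 560 nm) for cytotoxicity.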
# CD40, CD40 (gene 958) = experiment: BSK_SAg_CD40: BioMAP Diversity Plus: SAg Assay for CD40 Biomarker Activity (AID 2283088); conditions: primary human HUVEC with PBMC; actives raise or lower the signal
# Procedure, shortened: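 Endpoint derived by fitting increases or decreases versus DMSO controls. CD40 is detected by fluorescence ELISA in a human vascular co-culture of endothelium and PBMC at 24 h.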
# CD69, CD69 (gene 969) = experiment: BSK_SAg_CD69: BioMAP Diversity Plus: SAg Assay for CD69 Biomarker Activity (AID 2283089); conditions: primary human HUVEC with PBMC; actives raise or lower the signal;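 on AC50: cell surface CD69 protein quantified by ELISA with fluorescence detection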
# Procedure, shortened: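 Values derive from bidirectional fitting relative to DMSO vehicle. Cells: umbilical vein endothelium plus peripheral blood mononuclear cells, treated 24 h before fluorescent ELISA for CD69.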
# [2] = read-out: Monocyte Chemoattractant Protein-1 (MCP1), CCL2 (gene 6347); experiment: BSK_SAg_MCP1: BioMAP Diversity Plus: SAg Assay for Monocyte Chemoattractant Protein-1 (MCP1) Biomarker Activity (AID 2283090); conditions: primary human HUVEC with PBMC; actives raise or lower the signal
# Procedure, shortened: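 MCP-1 levels in the endothelial–PBMC SAg co-culture were quantified by ELISA at 24 h post-dosing; both increases and decreases versus DMSO scored. Cytotoxicity monitored by SRB total protein in parallel cultures.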
# [3] = read-out: E-selectin (Homo sapiens) (UniProt P16581); experiment: BSK_SAg_Eselectin: BioMAP Diversity Plus: SAg Assay for Eselectin Biomarker Activity (AID 2283091); conditions: primary human HUVEC with PBMC; actives raise or lower the signal
# Procedure, shortened: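 Endpoint values derive from bidirectional fitting relative to DMSO, using ELISA-measured E-selectin in a human vascular co-culture (umbilical vein endothelium plus PBMC) sampled 24 h after dosing.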
# [4] = BSK_SAg_PBMCCytotoxicity: PBMC Cytotoxicity Assessment in the BioMAP Diversity Plus: SAg Assay (AID 2283093); conditions: primary human HUVEC with PBMC;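 further: PBMC viability measured as Alamar Blue reduction fluorescence at 546/580 nm; fitted both ways against DMSO so a hit may be loss or gain of signal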;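 on AC50: PBMC superantigen activated with SEB plus TSST-1 one hour after compound addition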
# Procedure, shortened: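 Human umbilical vein endothelial cells co-cultured with PBMC; PBMC (75,000/well) pre-treated with compound 1 h, then activated with SEB and TSST-1 (20 ng/mL final each) for 90 h. Alamar Blue added 6 h, fluorescence 546/580 nm; bidirectional fit versus DMSO.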
# [5] = read-out: Interleukin-8 (IL8), CXCL8 (gene 3576); experiment: BSK_SAg_IL8: BioMAP Diversity Plus: SAg Assay for Interleukin-8 (IL8) Biomarker Activity (AID 2283094); conditions: primary human HUVEC with PBMC; actives raise or lower the signal
# Procedure, shortened: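 ELISA read-out of IL-8 in a primary human vascular co-culture (umbilical vein endothelium plus PBMC), taken 24 h after compound addition. Values derive from bidirectional fits against DMSO negative controls.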
# [6] = BSK_SAg_Proliferation: Cell Proliferation Assessment in the BioMAP Diversity Plus: SAg Assay (AID 2283095); conditions: primary human HUVEC with PBMC;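 further: relative cell number as total protein by SRB absorbance in sub-confluent culture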
# Procedure, shortened: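 Cells (endothelium plus PBMC, human primary) were dosed with chemical, cultured 96 h, fixed in 10% TCA and stained with 0.1% SRB. Absorbance at 560 nm gave relative protein, fitted bidirectionally relative to DMSO.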
# [7] = BSK_SAg_SRB: Viability Assessment in the BioMAP Diversity Plus: SAg Assay (AID 2283096); conditions: primary human HUVEC with PBMC;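 further: cells read one day after compound addition; hits may be either gain or loss of signal compared with DMSO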
# Procedure, shortened: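 Endothelial/PBMC primary human co-culture; compound 24 h; fix 10% TCA, stain 0.1% SRB, A560; protein content as cytotoxicity proxy; bidirectional curve fit, DMSO = baseline.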
# [8] = target: human CYP2D6, CYP2D6 (gene 1565) (UniProt P10635); experiment: NVS_ADME_hCYP2D6: NovaScreen (NVS) CYP450-related Enzyme Activity (ADME) Assay for human CYP2D6 (AID 2283107; active means hit-call score of the fitted dose curve at least 0.9, where 1 is the maximum)
# Sequence of human CYP2D6, CYP2D6 (gene 1565) (P10635 whole entry, looked up): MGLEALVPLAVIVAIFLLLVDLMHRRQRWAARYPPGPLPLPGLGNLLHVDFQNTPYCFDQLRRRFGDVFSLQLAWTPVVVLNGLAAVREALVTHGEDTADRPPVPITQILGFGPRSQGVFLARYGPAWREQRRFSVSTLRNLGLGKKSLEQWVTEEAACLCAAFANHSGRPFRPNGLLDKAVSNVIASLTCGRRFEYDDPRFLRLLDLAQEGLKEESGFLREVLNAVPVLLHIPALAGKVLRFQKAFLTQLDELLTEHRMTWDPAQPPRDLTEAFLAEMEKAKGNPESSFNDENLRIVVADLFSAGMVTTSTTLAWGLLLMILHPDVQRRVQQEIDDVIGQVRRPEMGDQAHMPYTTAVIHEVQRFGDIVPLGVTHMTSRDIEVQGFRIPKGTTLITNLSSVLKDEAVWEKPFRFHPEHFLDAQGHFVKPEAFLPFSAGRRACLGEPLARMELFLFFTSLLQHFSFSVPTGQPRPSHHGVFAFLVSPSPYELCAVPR
# Procedure, shortened: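 Biochemical fluorescence assay, insect-cell-derived enzyme. Read at 1 h; inhibition taken from loss of signal against acetonitrile. Screened at 10 uM in duplicate, with concentration series for actives.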
# [9] = target: human Caspase 5 (CASP5), CASP5 (gene 838) (UniProt P51878); experiment: NVS_ENZ_hCASP5: NovaScreen (NVS) Enzymatic Assay for human Caspase 5 (CASP5) (AID 2283137; active means hit-call score of the fitted dose curve at least 0.9, where 1 is the maximum)
# Sequence of human Caspase 5 (CASP5), CASP5 (gene 838) (P51878 whole entry, looked up): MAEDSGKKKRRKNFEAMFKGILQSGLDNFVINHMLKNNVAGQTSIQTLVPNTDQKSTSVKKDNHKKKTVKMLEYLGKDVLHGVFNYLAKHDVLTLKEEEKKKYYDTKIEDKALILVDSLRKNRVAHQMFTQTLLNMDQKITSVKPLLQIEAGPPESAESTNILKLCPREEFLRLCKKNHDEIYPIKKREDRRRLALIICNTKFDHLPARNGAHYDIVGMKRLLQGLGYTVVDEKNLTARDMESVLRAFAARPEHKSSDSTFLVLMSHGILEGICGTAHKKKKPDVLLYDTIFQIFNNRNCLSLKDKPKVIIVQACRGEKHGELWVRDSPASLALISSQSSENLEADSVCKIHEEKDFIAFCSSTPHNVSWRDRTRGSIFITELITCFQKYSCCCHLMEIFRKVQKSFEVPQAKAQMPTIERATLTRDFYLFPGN
# Procedure, shortened: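 E. coli-derived enzyme, cell-free, 2 h incubation, fluorescence intensity. 25 uM duplicate single-point; hits → concentration series to 50 uM. DMSO baseline, positive/negative controls on every plate.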
# [10] = target: human Phosphodiesterase 10 (PDE10), PDE10A (gene 10846) (UniProt Q9Y233); experiment: NVS_ENZ_hPDE10: NovaScreen (NVS) Enzymatic Assay for human Phosphodiesterase 10 (PDE10) (AID 2283195; active means hit-call score of the fitted dose curve at least 0.9, where 1 is the maximum)
# Sequence of human Phosphodiesterase 10 (PDE10), PDE10A (gene 10846) (Q9Y233 whole entry, looked up): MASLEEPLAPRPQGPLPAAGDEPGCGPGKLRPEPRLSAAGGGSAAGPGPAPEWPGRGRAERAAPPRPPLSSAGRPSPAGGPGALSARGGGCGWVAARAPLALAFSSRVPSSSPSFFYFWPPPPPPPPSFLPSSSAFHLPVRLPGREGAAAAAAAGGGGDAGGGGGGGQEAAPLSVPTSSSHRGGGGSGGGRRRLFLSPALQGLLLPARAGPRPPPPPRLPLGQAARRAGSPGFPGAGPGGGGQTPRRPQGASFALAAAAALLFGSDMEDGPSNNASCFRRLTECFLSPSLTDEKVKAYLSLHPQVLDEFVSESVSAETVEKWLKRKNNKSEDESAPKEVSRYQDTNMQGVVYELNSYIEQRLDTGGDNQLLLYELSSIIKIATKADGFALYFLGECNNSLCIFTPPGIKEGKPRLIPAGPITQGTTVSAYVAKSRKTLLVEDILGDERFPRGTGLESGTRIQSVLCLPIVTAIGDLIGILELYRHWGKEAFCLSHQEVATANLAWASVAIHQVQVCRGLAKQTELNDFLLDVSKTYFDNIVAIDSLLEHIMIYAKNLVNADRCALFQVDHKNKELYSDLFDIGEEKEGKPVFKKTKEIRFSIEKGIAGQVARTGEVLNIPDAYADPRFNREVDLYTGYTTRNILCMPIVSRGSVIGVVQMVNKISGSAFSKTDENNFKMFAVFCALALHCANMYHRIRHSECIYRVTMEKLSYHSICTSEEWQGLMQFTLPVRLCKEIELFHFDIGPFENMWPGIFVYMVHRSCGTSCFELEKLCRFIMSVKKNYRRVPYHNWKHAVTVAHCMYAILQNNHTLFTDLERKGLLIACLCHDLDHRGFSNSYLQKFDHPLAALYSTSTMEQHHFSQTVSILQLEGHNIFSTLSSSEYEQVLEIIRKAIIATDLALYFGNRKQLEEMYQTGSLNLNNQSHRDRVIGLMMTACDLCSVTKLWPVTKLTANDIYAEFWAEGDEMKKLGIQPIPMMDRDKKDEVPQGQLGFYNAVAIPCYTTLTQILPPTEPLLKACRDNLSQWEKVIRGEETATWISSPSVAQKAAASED
# Procedure, shortened: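 Fluorescence/mobility-shift readout of PDE10A enzyme activity, taken 1 h post-dosing. Primary screen in duplicate at 25 uM; actives (e.g. ≥30% inhibition) retested as singleton concentration-response, top concentration 50 uM.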
# [11] = target: human Dual Specificity Protein Phosphatase 3 (DUSP3), DUSP3 (gene 1845) (UniProt P51452); experiment: NVS_ENZ_hDUSP3: NovaScreen (NVS) Enzymatic Assay for human Dual Specificity Protein Phosphatase 3 (DUSP3) (AID 2283152; active means hit-call score of the fitted dose curve at least 0.9, where 1 is the maximum;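 further: phosphatase activity of recombinant human DUSP3 on a fluorogenic substrate without cells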)
# Sequence of human Dual Specificity Protein Phosphatase 3 (DUSP3), DUSP3 (gene 1845) (P51452 whole entry, looked up): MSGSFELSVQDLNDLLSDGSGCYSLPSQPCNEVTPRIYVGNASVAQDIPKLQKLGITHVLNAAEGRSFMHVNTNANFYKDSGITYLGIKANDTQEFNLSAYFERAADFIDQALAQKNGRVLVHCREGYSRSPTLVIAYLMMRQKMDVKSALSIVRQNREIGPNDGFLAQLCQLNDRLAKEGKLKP
# Procedure, shortened: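 Cell-free assay with recombinant human DUSP3 and fluorogenic substrate, read by fluorescence intensity. Primary screen ran duplicate at 25 uM; actives followed up in concentration series; loss of signal versus DMSO scored.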
# [12] = target: human Ephrin type-A Receptor 1 (EphA1), EPHA1 (gene 2041) (UniProt P21709); experiment: NVS_ENZ_hEphA1: NovaScreen (NVS) Enzymatic Assay for human Ephrin type-A Receptor 1 (EphA1) (AID 2283158; active means hit-call score of the fitted dose curve at least 0.9, where 1 is the maximum;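 further: activity is signal loss versus DMSO meaning EphA1 kinase inhibition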)
# Sequence of human Ephrin type-A Receptor 1 (EphA1), EPHA1 (gene 2041) (P21709 whole entry, looked up): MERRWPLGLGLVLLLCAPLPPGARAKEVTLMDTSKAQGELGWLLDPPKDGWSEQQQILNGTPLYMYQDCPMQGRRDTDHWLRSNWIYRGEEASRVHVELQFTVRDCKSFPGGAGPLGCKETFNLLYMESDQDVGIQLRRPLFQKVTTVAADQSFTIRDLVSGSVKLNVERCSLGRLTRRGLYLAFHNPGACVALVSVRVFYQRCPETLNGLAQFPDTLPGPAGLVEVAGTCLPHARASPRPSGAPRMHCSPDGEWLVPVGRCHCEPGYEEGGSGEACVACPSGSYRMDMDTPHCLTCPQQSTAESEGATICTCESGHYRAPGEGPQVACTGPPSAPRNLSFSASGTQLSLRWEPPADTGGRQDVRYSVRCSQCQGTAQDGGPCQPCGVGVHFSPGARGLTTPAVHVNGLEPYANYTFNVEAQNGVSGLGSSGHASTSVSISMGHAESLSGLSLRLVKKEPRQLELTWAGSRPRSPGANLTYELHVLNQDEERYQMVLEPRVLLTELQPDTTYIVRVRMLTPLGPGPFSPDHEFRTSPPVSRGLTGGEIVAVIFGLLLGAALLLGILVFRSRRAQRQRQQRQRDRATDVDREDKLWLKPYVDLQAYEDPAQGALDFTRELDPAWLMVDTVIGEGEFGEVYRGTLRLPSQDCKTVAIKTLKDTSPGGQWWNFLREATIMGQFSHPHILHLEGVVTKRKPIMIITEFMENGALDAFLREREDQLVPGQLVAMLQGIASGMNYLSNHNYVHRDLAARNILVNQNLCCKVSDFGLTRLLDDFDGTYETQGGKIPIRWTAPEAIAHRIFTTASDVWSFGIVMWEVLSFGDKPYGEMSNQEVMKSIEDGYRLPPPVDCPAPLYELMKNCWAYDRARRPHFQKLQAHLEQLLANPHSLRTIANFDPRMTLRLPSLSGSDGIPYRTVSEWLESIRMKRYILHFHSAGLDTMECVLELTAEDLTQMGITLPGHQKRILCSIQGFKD
# Procedure, shortened: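 Here the EphA1 protein is recombinant and the substrate fluorescent, with electrophoretic separation before fluorescence detection at 1 hour. Signal loss against DMSO defines activity; plate controls included; follow-up concentration series reach 50 uM.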
# [13] = target: Cytochrome P450 2C19 (Homo sapiens) (UniProt P33261); experiment: NVS_ADME_hCYP2C19: NovaScreen (NVS) CYP450-related Enzyme Activity (ADME) Assay for human CYP2C19 (AID 2283113; active means hit-call score of the fitted dose curve at least 0.9, where 1 is the maximum;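 further: potency for inhibition seen as loss of fluorescent signal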)
# Procedure, shortened: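 Biochemical CYP2C19 inhibition screen: insect-cell recombinant protein plus fluorescent substrate, 1 h, fluorescence intensity. Acetonitrile defined baseline activity. Single 10 uM concentration in duplicate, with concentration-response follow-up for actives.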
# Sequence of E-selectin (Homo sapiens) (P16581 whole entry, looked up): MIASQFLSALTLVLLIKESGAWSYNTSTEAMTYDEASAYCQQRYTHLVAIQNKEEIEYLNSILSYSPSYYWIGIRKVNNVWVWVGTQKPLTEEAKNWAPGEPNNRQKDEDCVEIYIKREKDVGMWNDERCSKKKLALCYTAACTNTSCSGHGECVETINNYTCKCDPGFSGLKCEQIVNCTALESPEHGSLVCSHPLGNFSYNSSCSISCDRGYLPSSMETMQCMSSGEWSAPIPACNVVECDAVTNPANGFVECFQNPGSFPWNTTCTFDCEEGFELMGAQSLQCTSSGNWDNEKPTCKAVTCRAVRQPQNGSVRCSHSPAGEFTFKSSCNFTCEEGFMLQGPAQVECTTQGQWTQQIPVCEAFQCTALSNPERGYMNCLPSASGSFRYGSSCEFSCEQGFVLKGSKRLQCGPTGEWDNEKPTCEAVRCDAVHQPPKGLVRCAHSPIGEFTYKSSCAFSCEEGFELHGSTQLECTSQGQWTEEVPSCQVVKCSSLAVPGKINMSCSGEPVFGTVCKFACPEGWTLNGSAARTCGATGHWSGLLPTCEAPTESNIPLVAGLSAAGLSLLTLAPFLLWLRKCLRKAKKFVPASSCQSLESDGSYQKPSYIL
compound,measurement,setting,value
O=Nc1ccc(O)cc1,outcome,[1],inactive
same,outcome,"CD40, CD40 (gene 958)",inactive
same,outcome,"CD69, CD69 (gene 969)",inactive
same,outcome,[2],inactive
same,outcome,[3],inactive
same,outcome,[4],inactive
same,outcome,[5],inactive
same,outcome,[6],inactive
same,outcome,[7],inactive
same,AC50,[8],3.79 µM (active)
same,AC50,[9],13.5 µM (active)
same,outcome,[10],inactive
CCCCNc1ccc(NCCCC)c2c1C(=O)c1ccccc1C2=O,outcome,[1],inactive
same,outcome,"CD40, CD40 (gene 958)",inactive
same,outcome,"CD69, CD69 (gene 969)",inactive
same,outcome,[2],inactive
same,outcome,[3],inactive
same,outcome,[4],inactive
same,outcome,[5],inactive
same,outcome,[6],inactive
same,outcome,[7],inactive
O=C(Nc1ccccc1SSc1ccccc1NC(=O)c1ccccc1)c1ccccc1,AC50,[1],9.83 µM (active)
same,AC50,"CD40, CD40 (gene 958)",8.91 µM (active)
same,AC50,"CD69, CD69 (gene 969)",2.01 µM (active)
same,outcome,[2],inactive
same,outcome,[3],inactive
same,AC50,[4],2.78 µM (active)
same,AC50,[5],6.04 µM (active)
same,AC50,[6],3.19 µM (active)
same,outcome,[7],inactive
O=C(c1ccc(O)cc1)c1ccc(O)cc1O,outcome,[1],inactive
same,outcome,"CD40, CD40 (gene 958)",inactive
same,outcome,"CD69, CD69 (gene 969)",inactive
same,outcome,[2],inactive
same,outcome,[3],inactive
same,outcome,[4],inactive
same,outcome,[5],inactive
same,AC50,[6],14.2 µM (active)
same,outcome,[6],inactive
same,outcome,[7],inactive
C=CC=CC=CCCCCC,outcome,[1],inactive
same,outcome,"CD40, CD40 (gene 958)",inactive
same,outcome,"CD69, CD69 (gene 969)",inactive
same,outcome,[2],inactive
same,outcome,[3],inactive
same,outcome,[4],inactive
same,outcome,[5],inactive
same,AC50,[6],6.71 µM (active)
same,outcome,[7],inactive
N#[N+]c1ccc2c(S(=O)(=O)[O-])cccc2c1O,outcome,[1],inactive
same,outcome,"CD40, CD40 (gene 958)",inactive
same,outcome,"CD69, CD69 (gene 969)",inactive
same,outcome,[2],inactive
same,outcome,[3],inactive
same,outcome,[4],inactive
same,outcome,[5],inactive
same,outcome,[6],inactive
same,outcome,[7],inactive
same,AC50,[8],3.97 µM (active)
same,AC50,[9],9.03 µM (active)
same,AC50,[11],14.9 µM (active)
same,outcome,[12],inactive
CCO[Si](CCCN=C=O)(OCC)OCC,outcome,[1],inactive
same,outcome,"CD40, CD40 (gene 958)",inactive
same,outcome,"CD69, CD69 (gene 969)",inactive
same,outcome,[2],inactive
same,outcome,[3],inactive
same,outcome,[4],inactive
same,outcome,[5],inactive
same,outcome,[6],inactive
same,outcome,[7],inactive
CCCCC(CC)COCC1CO1 (centres undefined),outcome,[1],inactive
same,outcome,"CD40, CD40 (gene 958)",inactive
same,outcome,"CD69, CD69 (gene 969)",inactive
same,outcome,[2],inactive
same,outcome,[3],inactive
same,outcome,[4],inactive
same,outcome,[5],inactive
same,outcome,[6],inactive
same,outcome,[7],inactive
CCCCCCCCc1ccc(Nc2ccc(CCCCCCCC)cc2)cc1,outcome,[1],inactive
same,outcome,"CD40, CD40 (gene 958)",inactive
same,outcome,"CD69, CD69 (gene 969)",inactive
same,outcome,[2],inactive
same,AC50,[3],0.0731 µM (active)
same,outcome,[4],inactive
same,outcome,[5],inactive
same,outcome,[6],inactive
same,outcome,[7],inactive
C#CC1(O)CC[C@H]2[C@@H]3CCC4=CCCC[C@@H]4[C@H]3CC[C@@]21C (some centres undefined),AC50,[1],29.9 µM (active)
same,AC50,"CD40, CD40 (gene 958)",30.2 µM (active)
same,AC50,"CD69, CD69 (gene 969)",29.7 µM (active)
same,AC50,[2],31.8 µM (active)
same,AC50,[3],35.9 µM (active)
same,AC50,[4],20 µM (active)
same,AC50,[5],20 µM (active)
same,AC50,[6],12.3 µM (active)
same,AC50,[7],28 µM (active)
same,AC50,[13],0.032 µM (active)
